Only some compounds are listed: those with a hit (about 9% of all), similar ones and a draw of the others.
Luc counter = counter-screen: inhibitors of Kinase-Glo firefly luciferase. Q27757. Kinase-Glo luciferase, ATP luminescence, 8 min. Potency, µM (series often up to 38.3 µM), for the others: top-dose activity change, negative = inhibition, actives largely listed as inhibitors. 200,000 tested, 0.28% active. AID 1379; note: nearly all actives have a fitted effect of over 60% in size
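Luminescence was the read-out, taken after 8-minute incubation at ambient temperature. Luciferase turned over luciferin with 10 uM ATP in imidazole pH 7.2 buffer containing KCl, MgCl2, Tween 20 and BSA.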
ALDH1A1 block = inhibitors of human aldehyde dehydrogenase 1A1 | P00352 | 220,000 tested, 7.3% active | Purified ALDH1A1, NADH fluorescence, propionaldehyde substrate | Potency, µM (highest dose often 75.3 µM), inactives show at the highest dose activity, negative = inhibition, hits mostly inhibitors; active = well fitted inhibition curve with a large enough effect, not every such curve was filed as active; inconclusive = small, poorly fitted or top-dose-only effect, or another doubt; inactive = no such curve, though single readings can be large or run the other way;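 note: plate controls were no enzyme wells and a reference inhibitor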
Target sequence (P00352 whole entry, looked up): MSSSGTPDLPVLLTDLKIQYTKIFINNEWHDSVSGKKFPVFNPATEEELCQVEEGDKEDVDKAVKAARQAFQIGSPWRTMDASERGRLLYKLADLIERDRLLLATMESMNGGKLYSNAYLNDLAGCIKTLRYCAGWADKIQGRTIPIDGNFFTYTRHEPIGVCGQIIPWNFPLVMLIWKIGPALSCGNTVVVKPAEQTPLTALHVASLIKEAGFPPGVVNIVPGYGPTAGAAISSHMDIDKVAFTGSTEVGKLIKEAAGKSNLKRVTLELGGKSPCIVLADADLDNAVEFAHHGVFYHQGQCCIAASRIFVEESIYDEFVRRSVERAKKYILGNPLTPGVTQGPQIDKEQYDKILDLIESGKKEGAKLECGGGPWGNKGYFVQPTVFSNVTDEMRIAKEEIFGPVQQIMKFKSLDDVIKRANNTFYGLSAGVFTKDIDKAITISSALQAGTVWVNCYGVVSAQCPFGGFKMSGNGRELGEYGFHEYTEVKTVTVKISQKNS
IMPase Li cell = IMPase inhibition in cells with lithium potentiation; CHO-M1 cells, IP1 TR-FRET (IP-One), carbachol + lithium; Potency, µM (doses to about 59.4 µM), without a hit: top-dose activity, negative = IMPase inhibition, most hits filed as inhibitors; 210,000 tested, 0.35% active;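 note: IP1 builds up when IMPase is blocked and the TR-FRET signal falls; plate controls were basal vehicle for no effect and high inhibitor control for full effect; nearly all actives have a fitted effect of over 50% in size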
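Test compounds were applied to CHO-M1 cells previously cultured for 16–30 h at 2000 per well. A small lithium amount accompanied them; after 30 min at 37C, IP1 was quantified by TR-FRET.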
Lamin A splicing = LMNA splicing modulation | HeLa LMNA splicing GFP/RFP minigene ratio, 48 h | Potency, µM (top dose mostly 46.1 µM), for the others: at the top dose ratio change, negative = inhibition, most hits filed as inhibitors | 200,000 tested, 0.01% active | AID 1487; active = well fitted inhibition curve with a large enough effect in the signal ratio, with a control signal flat, not every such curve was filed as active; inconclusive = small, poorly fitted or top-dose-only effect, or effect the other way, or a change in a side signal; the % refers to the signal ratio
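Read-out is the ratio of GFP to DsRed2 object intensity, acquired by 488 nm laser-scanning cytometry on HeLa lamin A-EGFP minigene reporter cells. Compound incubation 48 hrs at 37 °C in Opti-MEM with 2% FBS; DMSO 0.5% final.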
HPGD block = HPGD (human) dehydrogenase inhibition; P15428; purified HPGD, NADH fluorescence kinetic, PGE2 substrate; Potency, µM, inactives show top-dose activity change, negative = inhibition, usual class: inhibitors; 150,000 tested, 4.3% active; active = well fitted inhibition curve with a large enough effect, not every such curve was filed as active; inconclusive = small, poorly fitted or top-dose-only effect, or another doubt; inactive = no such curve, though single readings can be large or run the other way
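NADH formation kinetics: reaction with 30 uM PGE2 and 1 mM NAD+ (final), 20 nM enzyme, Tris-HCl pH 8 with Tween 20, after 15 min compound preincubation at room temperature. Fluorescence change, last versus first of five reads.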
* hit, by the source's call; ? = inconclusive; . = not tested or not shown; ! = a repeat was not active; [ ] = dose if it differs, or a comment. Unless noted, calls come from the whole dose curve; as a rule, active = well fitted curve in the direction sought with a large enough effect; inconclusive = small, poorly fitted or top-dose-only effect, or another doubt; inactive = no such curve, though single readings can be large; an effect the other way counts as inactive or inconclusive. Unless noted, % is set by controls: 0 for no effect and ±100 for the full control effect; potency is the fitted concentration of half-maximal effect.

SMILES	Luc counter	ALDH1A1 block	IMPase Li cell	Lamin A splicing	HPGD block
COc1cccc2oc(-c3ccco3)cc(=O)c12	-24%	?	0%	?	?
CSc1nnc(-c2ccccc2Cl)o1	0%	6%	17%[38.3 µM]	12%	32µM*
O=C1N=C(O)CN1/N=C/c1ccc(-c2ccc([N+](=O)[O-])cc2)o1	-2%	6%	-7%	-23%	-24%
CC[C@H](C)[C@@H](NC(=O)O[C@@H]1C(=O)c2cc(Br)ccc2O[C@H]1c1ccc2c(c1)OCO2)C(=O)OC	0%	25µM*!	3%	12%	-5%
Cc1cc(-c2ccccc2)n(-c2ccc(C(N)=O)cc2)n1	4%	?	8%	-17%	32µM*
CC(Oc1ccc(Br)cc1)C(=O)NCc1ccccn1 (centres undefined)	2%	4%	0%	10%[46 µM]	.
CC1CCN(S(=O)(=O)c2ccc(Cl)cc2Br)CC1	0%	7%	28%[38.3 µM]	?	?
CS(=O)(=O)N1CCN(Cc2ccc([N+](=O)[O-])cc2)CC1	-2%	4%	6%	8%[46 µM]	.
Cc1cc(C)n2nc(SCc3nnc(-c4ccc(F)cc4)o3)nc2n1	3%	?	18%	?	.
c1ccc(C2=NNC(=NCc3ccc4c(c3)OCO4)SC2)cc1	.	25µM*	.	-5%	.
CC(Oc1ccccc1Cl)C(=O)/C=C/N(C)C (centres undefined)	-1%	-3%	-2%[38.3 µM]	-4%	14µM*
O=C(c1csnn1)N1CCC2(CC1)CN(c1cccc(-c3ccccc3)c1)C2	-2%	?	-1%	.	?
O=C(/C=C/c1ccc(OCc2ccccc2)c(OCc2ccccc2)c1)c1cccnc1	-2%	7.1µM*	4%	?	-25%
O=C(O)CN(CCN(CC(=O)O)CC(=O)O)CC(=O)O.[Mn]	-1%[7.66 µM]	3%[13.5 µM]	-9%	.	-3%
CC(=O)Nc1ccc(C(=O)/C=C/c2ccco2)cc1	-3%	?	2%	-6%	-27%
CC(=O)Nc1sc(NC(=O)c2ccccc2)nc1-c1cccs1	1%	5%	-8%[38.3 µM]	2%	-6%
COC(=O)c1ccccc1NC(=O)CSc1nnc(-c2ccncc2)o1	-2%	18µM*	28%[38.3 µM]	?	-21%
COc1cc([N+](=O)[O-])ccc1NC(=S)NCc1ccccn1	0%	18µM*	3%	2%	-21%
CCOC(=O)C(C)Sc1nc2c(c(=O)[nH]c(=O)n2C)n1C/C=C(/C)Cl (centres undefined)	3%	7.1µM*	8%[38.3 µM]	-1%	22µM*
CSc1nnc(SC)nn1	1%	12%	15%	.	-6%
Cc1ccc(NC(=O)c2c(C(=O)Nc3ccccc3)sc3nc(C)cc(=O)n23)cc1	-1%	4.5µM*	-1%	20%[46 µM]	.
Cc1ccccc1OCc1n[nH]c(=S)n1-c1ccccc1	1%	4%	4%	7%[46 µM]	.
Cc1ccc(S(=O)(=O)Nc2cccc(-c3cn4ccsc4n3)c2)cc1	1%	16µM*	26%[38.3 µM]	?	-3%
CC1CCCN(C(=O)C(C)Sc2nc(-c3ccccc3)cc(C(F)(F)F)n2)C1 (centres undefined)	1%	-12%	33%[38.3 µM]	?	16µM*
C/C(=N\NC(=O)COc1ccc(C)cc1[N+](=O)[O-])c1cccs1	1%	14µM*	0%	?	.
SMILES	Luc counter	ALDH1A1 block	IMPase Li cell	Lamin A splicing	HPGD block
Cc1ccc(NS(=O)(=O)c2ccc(CCC(=O)NCc3cccnc3)cc2)cc1	-1%	8.9µM*	5%	10%[46 µM]	.
CCOC(=O)c1cccc(NC(=O)N2CCC(CN3CCCCCC3)CC2)c1	.	.	.	16%[46 µM]	.
CCOc1ncccc1C(=O)Nc1nc(SC)ns1	0%	-9%	5%	.	.
O=C1CCSc2ccc(S(=O)(=O)Nc3cccc(C(F)(F)F)c3)cc2N1	.	.	.	-6%[46 µM]	.
CCCCn1c(SCC(=O)N2CCC(C)CC2)nc2cc(S(N)(=O)=O)ccc21	1%	8%	-2%[38.3 µM]	3%	28µM*
O=C(CSc1ncnc2c1oc1ccccc12)NCc1ccc(F)cc1	2%	1%	25µM*	-12%	-21%

Bioassay records (PubChem)
